Experiment [1] in a line: yeast TOR pathway RPL19A-GFP modulators, primary screen, cell-based, S. cerevisiae, multiplex flow cytometry (AID 1862; in the data active = percent of DMSO control GFP below about 86%;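 note: lower values mimic rapamycin by blocking the RPL19A rise seen in DMSO cells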). The note with it: S. cerevisiae RPL19A-GFP strain, flow cytometry fluorescence, 3 h; at 10 µM; stronger effect = lower value. For orientation: In flow cytometry, cells or beads pass a laser one at a time.
The nature of experiment [2]: modulators of MEP2-GFP levels in yeast, primary screen, S. cerevisiae, multiplex flow cytometry (AID 1867;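 active = GFP response, as percent of the DMSO control, above the screen-wide mean plus 3 SD, about 139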;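 note: median GFP channel fluorescence of barcode-gated MEP2-GFP cells measured by flow cytometry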). The note with it: S. cerevisiae MEP2-GFP strain, 3 h, at 10 µM, stronger effect = higher value, 100% means same as DMSO wells.
Experiment [3] in a line: modulators of CIT2-GFP expression in yeast, primary screen, S. cerevisiae, GFP fusion, multiplex flow cytometry (AID 1870;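 active = percent response above a set limit, the screen-wide mean plus 3 SD, cut at about 130% in these data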;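 note: barcoded CIT2-GFP strain pooled with four other GFP strains with rapamycin as positive control; median GFP fluorescence per well over plate mean of DMSO wells so 100% = DMSO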). The note with it: 3 h, at 10 µM, stronger effect = higher value.
Experiment [4] in a line: modulators of LAP4-GFP expression in yeast, primary screen, S. cerevisiae, multiplex flow cytometry (AID 1873;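 active = GFP signal, as percent of the solvent control, above the screen mean plus 3 SD, about 149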). The note with it: 3 h, at 10 µM, stronger effect = higher value.
A short description of experiment [5]: modulators of AGP1-GFP expression in yeast TOR pathway, primary screen, cell-based, multiplex flow cytometry, S. cerevisiae (AID 1887;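 active = GFP signal above the screen-wide mean plus 3 SD, that is over about 124.5% of the solvent control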;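 note: AGP1-GFP fusion strain of S. cerevisiae within a five-strain barcoded multiplex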). The note with it: 3 h, at 10 µM, stronger effect = higher value.
Experiment [6] in a line: inhibitors of CD8+ T cell-vesicle binding, pilot screen, LFA-1/ICAM-1 modulator project, MLPCN validation set, flow cytometry (AID 2523;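 active = response below a set limit, under 55% cells CD8-positive and vesicle-bound, and CD8 cells' 90th-percentile brightness under 279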;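 for vesicle binding response: mean PE anti-B7-1 fluorescence of CD8+ cells relative to row control; 100% = QL9-loaded vesicles with DMSO vehicle in the same plate row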). The note with it: 2C mouse CD8+ T cells, at 7 µM, stronger effect = lower value; double positive events: measured here: CD8+/vesicle+ event percentage.
Experiment [7] addresses Integrin beta-1 (Homo sapiens) + Integrin alpha-4 (Homo sapiens) (UniProt P13612+P05556). In words: inhibition of HUTS-21 binding to VLA-4, pilot screen, VLA-4 allosteric modulator project, U937 cells, HUTS-21 mAb, flow cytometry, validation set (AID 2674;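 active = inhibition above 50%, about 3 SD of the validation set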;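 note: antibody binding induced by the VLA-4 ligand LDV present at three times its Kd; 0% = LDV ligand with antibody and no compound and 100% = antibody without LDV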). The note with it: HUTS-21 LIBS mAb binding, at 6.7 µM, stronger effect = higher value, binding induced by LDV ligand.
Experiment [8] can be described thus: superoxide lowering in aged yeast cells, pilot screen, validation compound set (AID 2706;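 active = superoxide response below 65% of plate, a cut near 3 SD across the whole screen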;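 note: yeast exposed to compound for one week at 30 degrees C before staining; 100% = mean of all compound wells on the same plate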). The note with it: S. cerevisiae aging, superoxide DHE fluorescence; at 10 µM; stronger effect = lower value.
Experiment [9] addresses Beta-adrenergic receptor kinase 1 (Homo sapiens) (UniProt P25098). The experiment in a line: GRK2 binders displacing RNA aptamer, biochemical, validation, human GRK2, bead flow cytometry (AID 488806;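 active = aptamer binding inhibition above 30%, about 3 SD of noise from non-fluorescent compounds; inactive = inhibition at or below 30%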). The note with it: bead-bound GRK2, FAM-aptamer displacement, at 10 µM, stronger effect = higher value.
For experiment [10], the target named is Beta-2 adrenergic receptor (Homo sapiens) (UniProt P07550). The experiment in a line: beta2AR agonists driving receptor internalization, pilot screen, cell-based, FAP fluorogen, flow cytometry, validation set (AID 504459).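 Note: agonist-driven loss of surface beta2AR via internalization measured by FAP dye flow cytometry.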 The note with it: Am2.2-beta2AR cells, FAP surface receptor flow cytometry; at 10 µM; stronger effect = higher value.
Experiment [11] deals with AP-2 complex subunit beta (Homo sapiens) (UniProt P63010). In words: inhibitors of arrestin peptide binding to AP2, pilot screen, biochemical, validation set, GST-AP2 beads, flow cytometry (AID 504541;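 active = inhibition above 54%, about 3 SD of non-fluorescent compounds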;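 note: AP2 carries R879A mutation and is captured from E. coli lysate; bead-bound FITC arrestin peptide fluorescence measuring arrestin peptide binding to AP2; 0% = DMSO wells and 100% = excess unlabeled arrestin peptide control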). The note with it: FITC arrestin peptide, at 10 µM, stronger effect = higher value, AP2 beta2 appendage fragment, R879A mutant.
A short description of experiment [12]: yeast V-ATPase proton transport modulators, S. cerevisiae, pHLuorin, HTS validation (AID 504600; in the data active = response above about 15%;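 note: plate controls were DMSO for no effect and reference compound for full effect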). The note with it: S. cerevisiae pHLuorin cytosolic pH, at 10 µM, stronger effect = higher value.
The test system of experiment [13] is anti-desmoglein-3 scFv antibody binding to human DSG3. In words: inhibitors of anti-DSG3 scFv binding to DSG3, pilot screen, biochemical, validation compound set, bead-based, flow cytometry (AID 588368;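 active = binding below the plate cutoff, the plate median minus 3 SD, with a reading above zero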;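 note: signal is the median channel fluorescence of bead-bound GFP antibody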). The note with it: Protein G beads, DSG3-Fc, scFv-GFP binding, at 10 µM, stronger effect = lower value.
The nature of experiment [14]: inhibitors of fungal efflux pumps CDR1, CDR2, MDR1, pilot screen, validation compound set, multiplex, phenotypic (AID 588506;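 active = efflux inhibition above 0.42, the validation set average plus 4 SD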;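 note: Nile Red retained in cells so higher fluorescence means more efflux inhibition; 0 = negative control wells and 1 = enniatin B 25 µM full block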). The note with it: S. cerevisiae pump-expressing triplex, Nile Red efflux flow cytometry; at 10 µM; stronger effect = higher value; the pumps come from Candida albicans.
For experiment [15], the target named is ATP-binding cassette sub-family B member 6 (Homo sapiens) (UniProt Q9NP58). The experiment in a line: ABCB6 transporter inhibitors, pilot screen, K562-ABCB6 cells, flow cytometry, validation set (AID 588550;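 active = inhibition above the screen-wide mean plus 3 SD, about 51%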;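 note: 0% = DMSO wells and 100% = benzethonium chloride 70 µM positive control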). The note with it: K562-ABCB6 porphyrin accumulation, 1 h, at 10 µM, stronger effect = higher value.
A short description of experiment [16]: promoters of myeloid differentiation in arrested cells, primary screen, cell-based, GFP/MAC1 double positive, flow cytometry, validation set (AID 588685;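 active = differentiation response of at least 50%, scaled between solvent and reference control, from cells with both markers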;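 note: compound exposure lasts four days before antibody staining and flow analysis; 0% = DMSO wells and 100% = 5 µM fulvestrant positive control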). The note with it: ER-HoxA9 marrow cells, stronger effect = higher value, normalized: vehicle 0, fulvestrant 100.

Results filed as inconclusive are left out. The source made the active and inactive calls.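 Rule for the calls, unless noted: active = percent response above 42, roughly 3 SD of non-fluorescent test compounds; inactive = the rest.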

Sequence of ATP-binding cassette sub-family B member 6 (Homo sapiens) (Q9NP58 whole entry, looked up): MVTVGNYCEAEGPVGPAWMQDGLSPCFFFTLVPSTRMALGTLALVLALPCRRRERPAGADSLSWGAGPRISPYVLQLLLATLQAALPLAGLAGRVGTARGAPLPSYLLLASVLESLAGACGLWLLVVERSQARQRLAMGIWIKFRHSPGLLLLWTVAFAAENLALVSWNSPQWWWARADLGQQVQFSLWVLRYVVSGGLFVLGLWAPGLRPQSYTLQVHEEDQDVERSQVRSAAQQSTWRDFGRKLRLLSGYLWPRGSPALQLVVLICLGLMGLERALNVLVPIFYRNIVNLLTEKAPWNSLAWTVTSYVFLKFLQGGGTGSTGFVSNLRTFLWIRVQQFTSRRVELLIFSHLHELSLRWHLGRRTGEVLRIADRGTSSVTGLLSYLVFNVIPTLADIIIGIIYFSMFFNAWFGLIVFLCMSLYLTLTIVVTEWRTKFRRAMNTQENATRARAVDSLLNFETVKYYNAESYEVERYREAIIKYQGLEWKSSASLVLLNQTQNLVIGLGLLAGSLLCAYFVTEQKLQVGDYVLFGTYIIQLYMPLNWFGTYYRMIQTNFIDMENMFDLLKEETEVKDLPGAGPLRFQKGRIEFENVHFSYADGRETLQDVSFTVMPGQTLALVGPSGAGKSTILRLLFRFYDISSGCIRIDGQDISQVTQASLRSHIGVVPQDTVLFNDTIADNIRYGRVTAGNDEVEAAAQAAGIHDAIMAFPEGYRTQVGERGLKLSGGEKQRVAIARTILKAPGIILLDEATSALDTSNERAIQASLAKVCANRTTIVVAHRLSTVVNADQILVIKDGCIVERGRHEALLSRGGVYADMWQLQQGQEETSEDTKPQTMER
Sequence of Beta-adrenergic receptor kinase 1 (Homo sapiens) (P25098 whole entry, looked up): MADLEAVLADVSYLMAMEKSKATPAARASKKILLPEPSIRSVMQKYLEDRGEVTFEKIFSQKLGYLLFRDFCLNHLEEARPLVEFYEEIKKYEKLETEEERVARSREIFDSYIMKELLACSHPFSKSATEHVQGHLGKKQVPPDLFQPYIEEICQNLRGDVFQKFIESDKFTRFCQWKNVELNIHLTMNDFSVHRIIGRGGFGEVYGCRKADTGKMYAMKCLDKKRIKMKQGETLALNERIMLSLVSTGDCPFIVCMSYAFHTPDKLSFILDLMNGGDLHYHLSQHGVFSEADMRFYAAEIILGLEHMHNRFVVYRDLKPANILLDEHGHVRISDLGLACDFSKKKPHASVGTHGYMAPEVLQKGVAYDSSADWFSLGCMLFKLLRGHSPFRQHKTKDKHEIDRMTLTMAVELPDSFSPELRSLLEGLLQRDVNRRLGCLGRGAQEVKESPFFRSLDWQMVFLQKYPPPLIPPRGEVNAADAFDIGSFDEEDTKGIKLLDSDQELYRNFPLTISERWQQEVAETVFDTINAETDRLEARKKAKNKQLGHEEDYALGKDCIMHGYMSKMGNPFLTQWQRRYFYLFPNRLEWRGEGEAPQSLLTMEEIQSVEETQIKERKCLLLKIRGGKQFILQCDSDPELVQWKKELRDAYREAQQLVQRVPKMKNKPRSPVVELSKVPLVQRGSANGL
Sequence of AP-2 complex subunit beta (Homo sapiens) (P63010 whole entry, looked up, the tested form may be a part, one chain of several): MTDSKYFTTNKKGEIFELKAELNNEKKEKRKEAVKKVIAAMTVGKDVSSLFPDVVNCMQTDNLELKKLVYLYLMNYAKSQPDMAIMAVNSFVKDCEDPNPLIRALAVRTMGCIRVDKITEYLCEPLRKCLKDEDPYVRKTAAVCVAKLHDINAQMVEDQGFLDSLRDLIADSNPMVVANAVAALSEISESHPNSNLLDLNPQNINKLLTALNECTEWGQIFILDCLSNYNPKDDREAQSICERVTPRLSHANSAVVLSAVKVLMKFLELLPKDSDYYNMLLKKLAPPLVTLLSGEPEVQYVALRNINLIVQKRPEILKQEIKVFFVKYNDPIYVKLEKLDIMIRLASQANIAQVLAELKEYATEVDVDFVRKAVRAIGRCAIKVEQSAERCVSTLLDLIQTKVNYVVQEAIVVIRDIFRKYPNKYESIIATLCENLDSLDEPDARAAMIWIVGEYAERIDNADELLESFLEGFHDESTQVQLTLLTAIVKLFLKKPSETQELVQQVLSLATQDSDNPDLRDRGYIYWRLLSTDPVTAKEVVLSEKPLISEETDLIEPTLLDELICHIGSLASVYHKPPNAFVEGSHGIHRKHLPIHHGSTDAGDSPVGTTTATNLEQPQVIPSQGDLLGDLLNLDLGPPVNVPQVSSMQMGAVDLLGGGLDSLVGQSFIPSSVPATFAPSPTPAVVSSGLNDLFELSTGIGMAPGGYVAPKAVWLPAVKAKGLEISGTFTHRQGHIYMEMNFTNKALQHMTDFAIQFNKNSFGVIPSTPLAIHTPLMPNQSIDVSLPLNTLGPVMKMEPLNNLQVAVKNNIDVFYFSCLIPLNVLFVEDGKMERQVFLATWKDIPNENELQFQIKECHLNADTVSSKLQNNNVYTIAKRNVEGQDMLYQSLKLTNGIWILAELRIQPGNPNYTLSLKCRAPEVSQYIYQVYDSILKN
Sequence of Integrin beta-1 (Homo sapiens) + Integrin alpha-4 (Homo sapiens) (P05556 whole entry, looked up): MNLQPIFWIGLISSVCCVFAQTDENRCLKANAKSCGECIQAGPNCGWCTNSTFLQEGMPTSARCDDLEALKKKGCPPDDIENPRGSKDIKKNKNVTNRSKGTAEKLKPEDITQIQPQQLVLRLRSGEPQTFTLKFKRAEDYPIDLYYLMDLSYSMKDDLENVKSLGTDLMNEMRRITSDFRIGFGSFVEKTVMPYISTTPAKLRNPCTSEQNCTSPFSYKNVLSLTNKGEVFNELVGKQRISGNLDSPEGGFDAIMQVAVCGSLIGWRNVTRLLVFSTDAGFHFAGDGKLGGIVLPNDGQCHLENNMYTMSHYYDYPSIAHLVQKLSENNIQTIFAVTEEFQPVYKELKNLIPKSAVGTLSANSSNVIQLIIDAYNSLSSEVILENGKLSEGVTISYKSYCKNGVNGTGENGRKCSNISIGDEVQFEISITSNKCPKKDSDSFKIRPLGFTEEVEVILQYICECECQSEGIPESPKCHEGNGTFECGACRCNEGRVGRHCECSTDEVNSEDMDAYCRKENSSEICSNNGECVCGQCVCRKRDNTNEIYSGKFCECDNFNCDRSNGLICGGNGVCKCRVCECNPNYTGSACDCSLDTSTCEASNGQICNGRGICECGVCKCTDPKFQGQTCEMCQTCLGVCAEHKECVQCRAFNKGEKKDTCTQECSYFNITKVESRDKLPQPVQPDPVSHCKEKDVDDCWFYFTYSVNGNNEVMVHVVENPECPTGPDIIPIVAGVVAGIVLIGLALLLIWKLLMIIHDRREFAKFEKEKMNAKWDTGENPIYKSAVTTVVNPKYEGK
Sequence of Integrin beta-1 (Homo sapiens) + Integrin alpha-4 (Homo sapiens) (P13612 whole entry, looked up): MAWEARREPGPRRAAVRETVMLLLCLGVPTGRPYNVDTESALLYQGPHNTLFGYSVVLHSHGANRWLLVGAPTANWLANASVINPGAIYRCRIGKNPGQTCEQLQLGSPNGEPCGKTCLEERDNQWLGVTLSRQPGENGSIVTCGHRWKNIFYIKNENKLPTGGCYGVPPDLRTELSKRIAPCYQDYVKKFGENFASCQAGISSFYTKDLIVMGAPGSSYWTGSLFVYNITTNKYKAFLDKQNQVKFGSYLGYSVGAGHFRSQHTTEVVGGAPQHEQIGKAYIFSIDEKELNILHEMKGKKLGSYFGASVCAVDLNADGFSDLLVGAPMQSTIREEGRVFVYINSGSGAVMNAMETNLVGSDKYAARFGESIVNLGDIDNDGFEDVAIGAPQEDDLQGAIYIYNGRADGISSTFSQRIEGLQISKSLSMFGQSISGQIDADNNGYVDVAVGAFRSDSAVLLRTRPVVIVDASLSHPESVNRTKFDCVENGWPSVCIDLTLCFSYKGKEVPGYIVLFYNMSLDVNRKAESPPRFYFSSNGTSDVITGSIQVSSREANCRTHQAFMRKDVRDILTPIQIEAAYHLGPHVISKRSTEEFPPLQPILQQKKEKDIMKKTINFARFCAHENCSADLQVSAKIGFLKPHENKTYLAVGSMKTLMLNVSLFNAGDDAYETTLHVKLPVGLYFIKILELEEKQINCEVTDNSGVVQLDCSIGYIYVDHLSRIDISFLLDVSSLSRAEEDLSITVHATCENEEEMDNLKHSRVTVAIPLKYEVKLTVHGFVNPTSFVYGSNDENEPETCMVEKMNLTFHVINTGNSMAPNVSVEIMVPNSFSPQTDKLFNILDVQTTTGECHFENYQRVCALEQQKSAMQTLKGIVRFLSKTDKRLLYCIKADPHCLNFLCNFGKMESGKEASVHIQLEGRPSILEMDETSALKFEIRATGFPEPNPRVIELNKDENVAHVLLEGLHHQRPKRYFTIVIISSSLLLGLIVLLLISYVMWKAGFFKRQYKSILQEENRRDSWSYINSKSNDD
Sequence of Beta-2 adrenergic receptor (Homo sapiens) (P07550 whole entry, looked up): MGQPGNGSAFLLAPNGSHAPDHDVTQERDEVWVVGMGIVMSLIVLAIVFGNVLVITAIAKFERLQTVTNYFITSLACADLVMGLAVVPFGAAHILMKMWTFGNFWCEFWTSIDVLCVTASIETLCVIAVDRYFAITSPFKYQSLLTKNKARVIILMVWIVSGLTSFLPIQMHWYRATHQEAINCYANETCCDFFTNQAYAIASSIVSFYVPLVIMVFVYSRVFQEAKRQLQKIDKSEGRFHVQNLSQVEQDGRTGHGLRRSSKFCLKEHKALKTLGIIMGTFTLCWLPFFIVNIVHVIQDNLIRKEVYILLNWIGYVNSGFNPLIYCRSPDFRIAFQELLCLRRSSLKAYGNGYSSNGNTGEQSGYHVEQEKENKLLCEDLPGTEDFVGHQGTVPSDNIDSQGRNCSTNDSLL

By inhibition is commonly meant the relative decrease from the control value, in per cent. On to `O=C(O)c1cnccn1`, for which the percent of DMSO control GFP in experiment [1] was 103% (inactive). In addition, the values for the GFP response vs DMSO in [2] and in experiment [4] were 94.7% (inactive) and 108% (inactive), respectively. Further, the percent response of DMSO control in experiment [3] is 93.8% (inactive). For the same molecule, the GFP response, % of DMSO in experiment [5] is 106% (inactive). The double positive events in [6] amounted to 65%. The vesicle binding response in [6] is 160% (inactive). Also, the inhibition in [7] is 21% (inactive); in experiment [11] it was -5% (inactive); in experiment [15], 6% (inactive). For the same molecule, the superoxide response (% of plate) in experiment [8] is 102% (inactive). The aptamer binding inhibition in experiment [9] is 4% (inactive). Further, the response in [10] is -18.2% (inactive); in [12], 2.35% (inactive). The binding (% of control) in [13] was 104% (inactive). Also, the efflux inhibition (fraction of control) in experiment [14] is -0.21 (inactive). Moreover, in experiment [16], the differentiation response is -4.99% (inactive).
In the case of `COc1cccc(NC(=O)C2CC(=O)OC23CCOC(C)(C)C3)c1` (stereo not drawn), in [1], the percent of DMSO control GFP is 93.7% (inactive). Also, the figures for the GFP response vs DMSO in experiment [2] and in experiment [4] were 137% (inactive) and 80.9% (inactive), respectively. Moreover, the percent response of DMSO control in experiment [3] was 95.2% (inactive). The GFP response, % of DMSO in experiment [5] was 94.2% (inactive). In experiment [6], this molecule showed a double positive events of 58.3%. Moreover, the vesicle binding response in experiment [6] was 24.9% (inactive). Also, the inhibition is 19.1% (inactive) in [7], 0.76% (inactive) in experiment [11] and 9% (inactive) in experiment [15]. Also, in experiment [8], the superoxide response (% of plate) is 88.5% (inactive). Moreover, in experiment [9], the aptamer binding inhibition was 2% (inactive). In addition, the response in experiment [10] was -4.19% (inactive); in [12], -0.08% (inactive). Moreover, the binding (% of control) in experiment [13] was 101% (inactive). Moreover, the efflux inhibition (fraction of control) in [14] was -0.13 (inactive). Besides, the differentiation response in experiment [16] was -2.46% (inactive).
Take `COc1cccc2cc(-c3ccccc3)c(=O)oc12`: in experiment [1], the percent of DMSO control GFP is 105% (inactive). The GFP response vs DMSO in [2] is 106% (inactive); in experiment [4], 140% (inactive). Also, the percent response of DMSO control in experiment [3] is 101% (inactive). The GFP response, % of DMSO in experiment [5] was 106% (inactive). In experiment [6], this molecule yielded a double positive events of 61.4%. Also, the vesicle binding response in experiment [6] was 134% (inactive). The inhibition in experiment [7] is -1.97% (inactive); in experiment [11], 10.1% (inactive); in experiment [15], 2% (inactive). For the same molecule, the superoxide response (% of plate) in experiment [8] is 88.6% (inactive). Besides, the aptamer binding inhibition in experiment [9] is 3% (inactive). Further, the response in experiment [10] was -27.6% (inactive); in [12] it was 34.3% (active). The binding (% of control) in experiment [13] is 102% (inactive). Also, in [14], the efflux inhibition (fraction of control) is 0.29 (inactive). Further, in experiment [16], the differentiation response is -1.05% (inactive).
In the case of `Cc1cccc(CN2CCN(C(c3ccccc3)c3ccc(Cl)cc3)CC2)c1` (stereo not drawn), the percent of DMSO control GFP in experiment [1] is 97.7% (inactive). The GFP response vs DMSO in [2] is 104% (inactive); in [4], 99.4% (inactive). Besides, the percent response of DMSO control in [3] was 98.2% (inactive). The GFP response, % of DMSO in experiment [5] is 96.9% (inactive). Moreover, in experiment [6], the double positive events worked out at 62.4%. In [6], the vesicle binding response was 227% (inactive). For the same molecule, the inhibition in experiment [7] was -6.04% (inactive); in experiment [11], 35.5% (inactive); in experiment [15], -1% (inactive). In [8], the superoxide response (% of plate) was 99.2% (inactive). In addition, the aptamer binding inhibition in [9] was 2% (inactive). In addition, the response is 8.57% (inactive) in experiment [10] and 0.49% (inactive) in [12]. Besides, the binding (% of control) in experiment [13] is 105% (inactive). In addition, the efflux inhibition (fraction of control) in experiment [14] was 0.46 (active). Further, in [16], the differentiation response was 26.3% (inactive).

For the origin of these results see PubChem BioAssay.
